About 8,600 (12%) of roughly 69,000 compounds showed an effect of 50% or more. What follows is part of a selection rich in strong results, with near analogues and random picks from the rest.
tested on: Plasmodium berghei; test: Screen against P. berghei liver stage (PbLuc), transformed with Luciferase, at 10uM; assay type: functional, HepG2; settings: tested at 10 uM

Structure (SMILES) | INHIBITION
CCS(=O)(=O)c1ccccc1N1CCC(N)CC1 | 31.8%
CC1c2ncc(COCC3CCOCC3)n2CCN1C(=O)c1ccco1 (stereo not drawn) | 47.2%
CN(C)CCCNCCC(Cc1ccccc1)C1CCOC(C)(C)C1 (stereo not drawn) | 56.7%
CSCc1nc(CNC(=O)c2cnn(C(C)C)c2)cs1 | 55%
CCN(C)c1ncnc2c1CCN(C(=O)c1ccccn1)CC2 | -54.5%
COc1ccccc1CC(=O)NS(=O)(=O)c1ccc(NC(C)=O)cc1 | -14%
COCCN1CCn2cc(CN(C)Cc3ccco3)nc2C1 | 73%
Cc1cc(NC(=O)NCC(O)c2ccc(F)c(F)c2)n(C)n1 (stereo not drawn) | 21.8%
O=C(Nc1ccc(Cl)cn1)C1CCCN(CCc2ccccn2)C1 (stereo not drawn) | 48.3%
O=C(C1=COCCO1)N1CC(Oc2nc3c(Cl)cccc3s2)C1 | 74.6%
CS(=O)(=O)N1CCC(c2nnc3ccc(C(=O)NC4CCC4)cn23)C1 (stereo not drawn) | 37.3%
CN(C)c1cc(CNC(=O)c2ccc(O)nc2)ccn1 | 9.64%
COc1cccc(-c2noc(CN3CCOCC3C)n2)c1 (stereo not drawn) | -7.35%
Cc1cccc(-c2noc(Cn3nc(C(N)=O)ccc3=O)n2)c1 | 56%
Cc1nccn1C1CCCN(C(=O)c2ccc3c(c2)OCCCO3)C1 (stereo not drawn) | 47%
CNC(=O)CN1CCOCC2(CCCN(CCc3ccccc3)C2)C1 (stereo not drawn) | 43.2%
Cc1cc(C(=O)N2CCc3nc(C4CCCCN4)ncc3C2)cs1 (stereo not drawn) | -17.7%
CCc1nc(C2CCCN(C(=O)C3=NN(C(C)C)C(=O)CC3)C2)no1 (stereo not drawn) | 28.7%
CN(C)c1ncccc1CNc1snc(Cl)c1C#N | 49.1%
Cc1cccnc1NC(=O)C1CCCN1Cc1ccccc1 (stereo not drawn) | -10.4%
CN(C)c1cc2c(nn1)CCN(C(=O)C1Cc3ccccc3O1)C2 (stereo not drawn) | 56.4%
CCOC1COC2(CCN(CC3CC3)CC2)C1 (stereo not drawn) | 26.7%
CC(N1CCN(C(=O)NCc2cccc(C#N)c2)CC1)C(F)(F)F (stereo not drawn) | 56.7%
COCc1nccc(C2CCCN(Cc3cccc(F)c3)C2)n1 (stereo not drawn) | 20.9%
CC(C(=O)N1CCN(Cc2ccncc2)CC1)n1cncn1 (stereo not drawn) | 4.25%
c1cncc(-c2nc(C3CC3)ncc2-c2ccnc(N3CCCC3)n2)c1 | 51.5%

Structure (SMILES) | INHIBITION
CC(=O)NCC1CCN(C(=O)c2ccc(Sc3ccccn3)cc2)CC1 | 14.4%
COCCC(=O)N1CCOCC2(CCN(Cc3cccs3)C2)C1 (stereo not drawn) | -5.31%
c1csc(N2CCCN(c3ncnc4sccc34)CC2)n1 | 66.8%
CC(C)NC(=O)Nc1ncc(-c2cccnc2)s1 | -42.9%
CC(=O)Nc1ccc(OCc2noc(C(=O)N3CCCC3)n2)cc1 | 31.3%
C=Cc1ccc(C(=O)N2CCCC(Nc3ccc(OC)cc3)C2)cc1 (stereo not drawn) | 73.5%
CC(C)C1CCCN1C(=O)Nc1ccc(=O)n(C)c1 (stereo not drawn) | -22.1%
CN1C(=O)[C@@H]2CC[C@H]1CN(S(=O)(=O)c1ccc(Cl)cc1Cl)C2 | 24.3%
COc1ccc(-c2nc(CN(C)Cc3nncn3C)c(C)o2)c(C)c1C | -29.1%
CCCN(C(=O)c1cnc(C)cn1)c1nc2c(s1)CCc1c-2cnn1C | 44.8%
Cc1cc2ccccc2n1CC(=O)Nc1ccnn1CC1CCOC1 (stereo not drawn) | 40.7%
COCCNC(=O)CNC(=O)c1nc(Cc2c(Cl)cccc2Cl)no1 | 9%
O=C(c1ccc(S(=O)(=O)NCc2ccncc2)cc1)N1CCNCC1 | 19.5%
CCN(C(=O)CCc1ccc2c(c1)OCO2)C1CC(=O)NC1=O (stereo not drawn) | 7.97%
O=C(O)c1ccccc1-n1cnc(CN2CCCc3ccccc32)c1 | 23%
CC(C)(C)Nc1c(C2CCN(C(=O)C3CC3)CC2)nc2ccccn12 | 26.355%
Cc1noc(CNc2ccccc2N2CCCCC2)n1 | 4.1%
CCc1noc(C)c1C(=O)N1CCCC1c1c(C)nn(C)c1C (stereo not drawn) | 31.8%
COc1ccc2cnn(CC(=O)NC3CCCC3)c(=O)c2c1OC | 40.5%
CC(=O)N1CCO[C@H]2[C@H](OCCCn3cccn3)CC[C@@H]21 | 19.4%
Cc1nc(C)n(CC2CCCN2Cc2nc3ccccc3s2)n1 (stereo not drawn) | 33.8%
CO[C@H]1CN(S(=O)(=O)c2ccc(C)cc2)C[C@@]12CCCO2 | 16.5%
COc1cccc(-c2noc(C3CCN(Cc4ccccc4F)C3)n2)c1 (stereo not drawn) | 84.2%
COc1cccc(CN2CC[C@H](c3nnc(-c4ccco4)o3)C2)c1 | -26.1%
Cc1ccccc1-n1cc(-c2ccnc(N3CCCC(O)C3)n2)cn1 (stereo not drawn) | 3.06%
CN(Cc1cc(C(C)(C)C)n[nH]1)C(=O)c1ccccc1C1CCNC1 (stereo not drawn) | -23.2%

Structure (SMILES) | INHIBITION
Cc1cc(NCc2ccc(N3CCNC(=O)C3)cc2)nc(C)n1 | 61.8%
CN1CCOC(CN(C(=O)CN2CCCC2=O)c2nccs2)C1 (stereo not drawn) | 48.1%
CCc1ccc(S(=O)(=O)Nc2cnccc2C)s1 | 29.85%
CC(C)C(=O)N1CC[C@H]2N(C)CC[C@@]2(C(=O)Nc2cccnc2)CC1 | -22.2%
CC(=O)N(C)C1CCN(C(=O)NCCc2cc(F)ccc2F)CC1 | -6.67%
COCCNc1nc2c(c(NCc3ccncc3)n1)CCNCC2 | -3.19%
CC(C)NC(=O)N1CCC(c2nnc3ccc(C(=O)N(C)C)cn23)C1 (stereo not drawn) | -7.24%
O=C(Cc1cccc(F)c1)N1CCn2cc(Cn3cccn3)nc2C1 | 26.4%
CCN1CCC(CC(=O)N2CCc3sc(C(=O)N(C)C)cc3C2)CC1 | 64%
O=C(c1cccs1)N1CCc2nnc(COc3cncnc3)n2CC1 | 28.2%
CCCc1noc(CCC(=O)N2CCCC2c2cccs2)n1 (stereo not drawn) | 29.7%
Cc1cnn(C2CCCN(C(=O)Cc3n[nH]c4ccccc34)C2)c1 (stereo not drawn) | 33.7%
CCc1nc(C)c(C(=O)N2CCCC(c3noc(C)n3)C2)s1 (stereo not drawn) | 45.4%
Cc1cnc(N2CCOC(C(=O)NCc3ccccc3)C2)s1 (stereo not drawn) | 12.8%
CC(=O)c1cccc(NC(=O)NCCOCC2CC2)c1 | -35.9%
Cc1ccc(CN2C[C@@H]3COC[C@@H](NS(C)(=O)=O)[C@@H]3C2)o1 | -6.02%
Cc1noc(C)c1-c1cncc(C2CCCN2Cc2cncnc2)n1 (stereo not drawn) | 22.2%
CCN1CCC2(COCc3c(C)nc(N(C)C)nc32)C1 (stereo not drawn) | 2.59%
CC(C)(C)C(=O)N1C[C@H](c2ccsc2)[C@H]2CN(C3CCCC3)CC[C@H]21 | 34.1%
Cc1nnnn1-c1cc(NCc2cc(C#N)ccc2F)ccc1F | 32.3%
O=C(NCCO)c1coc(Cn2cnc3ccccc32)n1 | 52%
CN1[C@@H](c2ccccc2)[C@@H](C(=O)NCC2CCOCC2)C[C@@]1(C)C(=O)O | 41.5%
CN(C)CCCNC(=O)c1ccccc1NC(=O)c1cc(Cl)ccc1Cl | 27.6%
CCc1ncc(C(=O)N(CC)CCOC)cn1 | 29.2%
COCCN(Cc1cnn(C)c1)CC1CCN(C(C)C)CC1 | 33.7%
Cc1c(C(C)NC(=O)Nc2ccc(F)cc2F)cnn1C (stereo not drawn) | 44.3%

Structure (SMILES) | INHIBITION
CC(C)(C)c1ncc(CNc2ccccc2Cn2cncn2)s1 | 60.6%
CN(Cc1ccccc1Cl)C(C(=O)O)c1ccc(F)c(CO)c1 (stereo not drawn) | 63.8%
COCC(=O)N1CCC2(C1)c1ccccc1S(=O)(=O)N2CCC(C)C (stereo not drawn) | -14.2%
O=c1[nH]c(-c2ccncc2)ncc1-c1ccnc(N2CCOCC2)n1 | 18.9%
Cc1cccc(CNC2CCCc3c2cnn3C)c1 (stereo not drawn) | 25.1%
Cc1cc(CN2CCCC2c2noc(C(C)C)n2)on1 (stereo not drawn) | 47%
COC(=O)COc1nc(C(C)C)no1 | 7.25%
CN1CCN(c2nc(-c3cnn(C)c3)cs2)CC1 | -1.45%
CCN(CC)C(=O)N1CCN(C(=O)C2CCCc3[nH]ncc32)CC1 (stereo not drawn) | 67.5%
O=C(c1ccc(-c2cccc3c2CCNC3)o1)N1CCOCC1 | 39.1%
CCOc1ccccc1C(CC(=O)Nc1ncc(C)s1)NC(C)=O (stereo not drawn) | 39.3%
COc1ccc(OC)c(CNc2nnc(C(C)(C)C)o2)c1 | -10.9%
CCc1nnc2n1CCN(C(C(=O)N(CC)CC)c1ccccc1)C2 (stereo not drawn) | 19.4%
CCN(C)S(=O)(=O)N1CCCC(c2cccc(C(=O)O)c2)C1 (stereo not drawn) | -5.38%
Cc1cccc(CN2C[C@@H]3CN(C(=O)C4CCOC4)C[C@@H]3C2=O)c1 (stereo partly drawn) | 53%
O=C(NCC1(CO)CC1)NC(c1nccs1)C1CC1 (stereo not drawn) | -10.8%
Cc1nc(COC(=O)c2cccc3c2OCCO3)no1 | 70.1%
CN1CCN(c2ccc(NCc3ccsc3)cn2)CC1 | 69.3%
CCC(C)C(=O)NCc1c(C)nn(C)c1N1CCCN(C)CC1 (stereo not drawn) | -1.32%
Cc1cc(=O)c2cc(F)ccc2n1CC(=O)O | 71.3%
COc1ccc(CNc2nc(C3CC3)nc3c(C)nn(C)c23)cc1 | -26.1%
COCCN1C(=O)[C@@H]2CC[C@H]1CN(C(=O)Cc1c(F)cccc1Cl)C2 | -107%
Cc1ccc(CCCC(=O)N2CCC(=O)Nc3cccnc32)s1 | 47.1%
COCCc1nnc(NC(=O)CSCc2ccccc2)o1 | 2.84%
Cn1cccc1CN(C(=O)Cc1cccs1)C1CC1 | 6.54%

Reference: ChEMBL document CHEMBL4513216, “Probing the Open Global Health Chemical Diversity Library for Multistage-Active Starting Points for Next-Generation Antimalarials” (ACS Infect Dis, 2020)
